Screening data deposited in PubChem by National Center for Advancing Translational Sciences (NCATS).
Rows were chosen to be rich in hits. Some 0.52% of all compounds tested hit in one or more screens of this group.
TRPML1 inh: blocks the human TRPML1 channel; Q9GZU1; 390,000 tested, 0.02% active; TRPML1-inducible cells, Ca2+ dye fluorescence, FDSS; stronger effect = lower value; inhibition of EC80 agonist-evoked calcium signal; activity change, negative = inhibition, % (test concentration not listed); in the data active = activity change below about -50%; inconclusive = between about -30% and that limit;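 also: stimulus is agonist 54-4 at its EC80 concentration; % is scaled to controls: 0 for no effect and ±100 for the full control effect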
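TRPML1-DL cells, Tet-induced overnight (~16 h, 37 °C) at 1,500 cells/well, were loaded with Ca8 no-wash dye plus quencher for 45-90 min at room temperature. Compounds were pinned during FDSS kinetic reading; agonist 54-4 at EC80 (4 uM final) then added.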
TRPML1 ag: activates the human TRPML1 channel. TRPML1-expressing cells, Ca2+ dye fluorescence, FDSS. 410,000 tested, 0.12% active. Q9GZU1. activation, % (test concentration not listed). AID 624414; in the data active = activation above about 50%; inconclusive = mostly about 30% to 49%; also: 0% is about no effect
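In this qHTS format, compounds were pin-transferred onto Ca8-dye-loaded TRPML1-DL cells induced with Tet overnight, and intracellular Ca2+ fluorescence was recorded kinetically for 110 s after a 10 s baseline. A subsequent 4uM final 54-4 (EC80) addition followed by a second 110 s read served as the antagonist phase.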
Vif-APOBEC3G blk: blocks the Vif interaction with human APOBEC3G; Q9HC16; HeLa A3G-eYFP + Vif (tagged APOBEC3G with the HIV-1 protein that degrades it), YFP fluorescence, overnight; Potency, µM (series often up to 46.1 µM), without a hit: at the top dose activity, negative = active, usual class: inhibitors; 410,000 tested, 0.076% active; also: potency is read from the fitted curve at half-maximal effect; % is scaled to controls: 0 for no effect and ±100 for the full control effect; nearly all actives have a fitted effect of over 60% in size
Target sequence (Q9HC16 whole entry, looked up): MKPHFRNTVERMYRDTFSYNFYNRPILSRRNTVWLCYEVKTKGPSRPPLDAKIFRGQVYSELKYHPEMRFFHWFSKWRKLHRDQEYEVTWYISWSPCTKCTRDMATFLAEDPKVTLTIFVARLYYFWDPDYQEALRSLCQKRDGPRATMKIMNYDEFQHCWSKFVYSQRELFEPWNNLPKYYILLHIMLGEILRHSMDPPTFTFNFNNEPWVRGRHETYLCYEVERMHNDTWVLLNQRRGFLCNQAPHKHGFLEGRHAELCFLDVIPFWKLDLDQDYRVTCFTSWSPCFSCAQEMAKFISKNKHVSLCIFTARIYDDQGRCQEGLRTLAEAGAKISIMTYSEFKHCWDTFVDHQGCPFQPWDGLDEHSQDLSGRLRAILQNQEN
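Read-out is eYFP fluorescence (Ex 488/Em 500-530) from Vif-expressing HeLa A3G-eYFP cells; more signal means A3G escaped Vif-mediated degradation. Cells plated overnight, compound pinned in, incubated overnight at 37 deg C.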
Vif-APOBEC3F blk: inhibitors of Vif-A3F interaction; HeLa A3F-eYFP + Vif (tagged APOBEC3F with the HIV-1 protein that degrades it), YFP fluorescence increase; Potency, µM (top dose mostly 46.1 µM), inactives show top-dose activity, negative = active; AID 602313; 390,000 tested, 0.2% active; also: potency is read from the fitted curve at half-maximal effect; % of control where 0% means no effect; nearly all actives have a fitted effect of over 65% in size
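HeLa cells stably expressing Vif plus C-terminally eYFP-tagged A3F were seeded, incubated overnight at 37 deg C, dosed with compound, incubated overnight again at 37 deg C. Yellow fluorescence (Ex 488/Em 500-530) reported blocked Vif-mediated A3F-eYFP degradation.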
PINK1 expr mod: changes PINK1 expression. PINK1 immunofluorescence, high-content cytometry, 24 h. Potency, µM (doses to about 76.6 µM), for the others: at the highest dose activation (PINK1 increase), usual class: activators. 410,000 tested, 0.2% active; active = well fitted activation curve with a large enough effect; inconclusive = small, poorly fitted or top-dose-only effect; cell line not stated here; also: potency is read from the fitted curve at half-maximal effect; % of control where 0% means no effect; nearly all actives have a fitted effect of over 65% in size
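PINK1 protein level read as immunofluorescence by microplate cytometer in a fixed, stained stable cell line after 24 h exposure to five compound concentrations, with CCCP as control.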
The depositor's hits bear a star; i = inactive; ? = inconclusive; nt = no result given; [ ] = dose if it differs, or a comment. Unless noted, calls follow the shape of the dose curve; as a rule, active = well fitted curve in the direction sought with a large enough effect; inconclusive = small, poorly fitted or top-dose-only effect, or another doubt; inactive = no such curve, though single readings can be large; an effect the other way counts as inactive or inconclusive.

SMILES	TRPML1 inh	TRPML1 ag	Vif-APOBEC3G blk	Vif-APOBEC3F blk	PINK1 expr mod
CCC(C)Sc1cc(-c2nc3cc(C)ccn3c2NC2CCCCC2)ccc1OC (centres undefined)	-3.9	-0.2	?	?	12.6µM*
Cc1c2cc(O)c(=O)cc-2oc2cc(O)c(O)cc12	95.3	23.5	3.2%	?	12.0%[38.3 µM]
Cc1cccc(NC(=O)Cc2coc3ccc4ccccc4c23)n1	23.0	3.2	-20.5%	4.4%	11.2µM*
O=C(N/N=C/c1cnc(N2CCCCC2)s1)c1ccc(Cl)cc1	-21.7	1.7	4.4%	-0.5%	28.2µM*
COc1ccc2c(c1OC)C(=O)NC(C)=C(C(=O)OC(C)(C)C)C2O (centres undefined)	5.8	0.5	1.1%	-6.3%	nt
Cn1c(C=O)c(C#CC(C)(C)O)c2ccccc21	52.1	0.1	-3.7%	-0.3%	0.6%
N#C/C(=C\Nc1ccc2cn[nH]c2c1)c1nc(-c2ccccc2)cs1	0.1	-1.0	-20.9%	-27.4%	2.3%
Cn1cnnc1SCc1ccc(C(=O)N/N=C(/CCC(=O)O)c2ccc(C(C)(C)C)cc2)cc1	14.6	-0.5	-0.1%	5.5%	3.0%
CCOC(=O)N1CCC(Nc2nc3ccccc3n3nnnc23)CC1	-12.9	-1.0	-8.4%	10µM*	1.6%
C[n+]1c2cc(N)ccc2cc2ccc(N)cc21	?	104.4*	0.9%	-26.2%	0.8%
COc1cccc(N2CCN(Cc3nc4ccccc4c(=O)[nH]3)CC2)c1	-16.3	1.7	0.7%	1.5%	-2.4%
COc1ccccc1N1CCN(CC(=O)Nc2nc(C)c(C(=O)N(C)C)s2)CC1	nt	nt	0.2%	1.2%	0.1%
CCN(CC)c1ccc2cc(-c3nnc(-c4ccccc4)o3)c(=O)oc2c1	-15.4	72.2*	?	i	22.2%
CCC(C)[C@H](N)C(=O)NC[C@H]1CC[C@H](C(=O)N[C@@H](Cc2ccccc2)C(=O)O)CC1 (some centres undefined)	13.4	0.6	2.2%	3.7%	4.8%
Cc1ccc(CC(=O)NC2CCSC2=O)cc1 (centres undefined)	0.0	0.5	3.4%	3.8%	-1.4%
Cc1onc(-c2c(F)cccc2Cl)c1C(=O)Nc1nccs1	-17.8	-0.3	-6.8%	2.9%	3.2%
CCOc1ccc(-c2nnc(SCC(=O)NCc3ccc(Cl)cc3)o2)cc1	-26.6	-0.8	0.8%	-4.8%	-1.5%
Cc1nc(N2CCC(C)CC2)c2c(C)c(C(=O)Nc3ccc(C(F)(F)F)cc3)sc2n1	-14.8	0.4	0.0%	-8.7%	39.8µM*
O=C(O)/C=C/c1ccc([N+](=O)[O-])o1	17.7	1.8	2.3%	15.1%	0.5%
CCCCCCCC(=O)N/N=C/c1ccc([N+](=O)[O-])o1	10.1	1.3	?	-26.9%	6.2%
Cn1c(=O)c(C#N)c(-c2ccc(F)cc2)c2cc(C(=O)c3cc(Cl)cc(Cl)c3O)cnc21	7.4	1.8	-3.5%	-2.6%	25.1µM*
CN(C)c1ccc(/C=C/c2ccnc3ccccc23)cc1C=O	nt	-0.1	7.08µM*	nt	8.9%
Clc1ccc(-c2cc(COc3ccc4ccccc4c3)no2)cc1	-18.3	1.0	0.5%	-5.8%	2.4%
O=c1oc2ccc3ccccc3c2cc1-c1nnc(-c2ccccc2)o1	-13.1	0.3	2.7%	-4.5%	17.0%
Oc1ccccc1Nc1nc2ccccc2n2nnnc12	-8.7	3.4	nt	nt	17.2%
SMILES	TRPML1 inh	TRPML1 ag	Vif-APOBEC3G blk	Vif-APOBEC3F blk	PINK1 expr mod
CC[n+]1ccccc1/C=C1\Sc2ccc(C)cc2N1C	2.9	0.9	?	22.4µM*	15.8µM*
O=C(Nc1ccc([N+](=O)[O-])cc1)C(Cc1ccccc1)N1C(=O)c2cccc3cccc(c23)C1=O (centres undefined)	-10.9	0.3	10µM*	?	10.1%
COc1cc(/C=C/C(=O)OCC(=O)N2CCCCCC2)cc(OC)c1OC	10.1	-0.9	2.3%	-10.2%	0.5%
Cc1cc(NCc2ccccn2)n2nc(C)c(-c3ccccc3)c2n1	1.0	2.1	3.0%	-0.8%	6.5%
Cc1ccccc1NC(=O)c1sc2nc(N3CCOCC3)c3c(c2c1N)CC(C)(C)OC3	14.2	0.2	0.5%	-4.3%	-4.2%
O=C1CCCN1CCCNc1nc(NCc2cccs2)nc2ccsc12	nt	57.1*	-2.3%	nt	6.4%
COC(=O)c1c(-c2cccnc2)csc1NC(=O)c1ccc2c(c1)OCO2	-6.3	0.8	-20.2%	10µM*	?
CCN(CC)c1ccc2cc(C(=O)c3cccs3)c(=O)oc2c1	nt	84.3*	?	nt	3.9%
O=C(O)Cc1coc2ccc3ccccc3c12	15.8	-0.3	4.2%	-14.5%	?
C[C@@H](c1ccccc1)N1C[C@@H](COCc2ccccc2)Oc2cc(N3CC[C@@H](N(C)C)C3)ccc2S1(=O)=O	nt	-0.2	nt	nt	-0.9%
O=C(Nc1nnc([C@@H]2C[C@H](O)[C@@H](CO)O2)s1)c1cccc(C(F)(F)F)c1	nt	0.3	0.9%	nt	-0.2%
N#CCc1ccc(NC(=O)/C=C/c2ccc([N+](=O)[O-])o2)cc1	12.6	-0.2	6.31µM*	2.51µM*	21.8%
Cc1nc2c(-c3ccc(Cl)cc3)c(C)[nH]n2c(=O)c1Cc1ccccc1	12.0	0.4	3.4%	16.8%	35.5µM*
O=C(NCCC1=CCCCC1)C(=O)NCC(c1ccco1)N1CCN(c2ccccc2)CC1 (centres undefined)	15.3	0.1	-0.6%	3.4%	12.6µM*
O=C1C(=Cc2cccn2-c2ccccc2)C(=O)c2ccccc21	-19.3	0.8	?	28.2µM*	?
O=C1c2cccc3c(O)ccc(c23)C(=O)N1c1ccc(Cl)cc1	-8.2	103.7*	14.1%	-84.6%	3.7%
CCC[n+]1c(/C=C/c2c(OC)cc(OC)cc2OC)ccc2ccccc21	nt	7.9	?	nt	?
CC1CCCCC1Nc1nc2ccc(Cl)cc2n2cnnc12 (centres undefined)	3.6	-0.3	0.5%	-3.8%	0.1%
O=C1CC2(CCN(C(=O)c3ccc(F)cc3)CC2)Oc2ccccc21	-9.3	0.0	-3.0%	8.8%	-3.5%
CCOC(=O)C(=O)Nc1nnc(CCc2ccccc2)s1	8.8	-0.2	1.3%	14.6%	-0.3%
Cc1ccc(N=C2NC(=O)/C(=C/c3cccn3C)S2)cc1C	1.2	2.5	?	?	?
O=C(CCN1C(=O)C2C3CCC(C3)C2C1=O)OCC(=O)c1ccc(Cl)cc1 (centres undefined)	1.3	0.3	-0.9%	-0.3%	-0.2%
Cc1ccc(NC(=O)CSc2nnc(-c3ccncc3)o2)cc1C	-3.0	0.5	6.2%	3.7%	-1.3%
O=C(N/N=C/c1ccccc1)c1ccc2c(c1)OCO2	-11.9	-0.1	-4.0%	0.1%	0.2%
CC(NC(=S)Nc1cccc(C(F)(F)F)c1)C(C)(C)C (centres undefined)	-2.9	0.1	0.6%	31.6µM*	?
